In PubChem BioAssay AID2629 (Broad Institute, 2010):
Hit rate of the full screen: of about 320,000 compounds, about 1,900 (0.59%) were called active. The entries come from a sample that favours actives as a whole. Values without a mark were called inactive. Cut-off read from the data, not from the text of the source: active = inhibition mostly above about 10% (no sharp cut-off); inactive = mostly below about 6.7%.

biological target: Protein LANA1 (Human herpesvirus 8 type P (isolate GK18)) (UniProt Q9QR71); assay: blockers of LANA interaction with H2A/H2B – biochemical, FP readout, HTS, primary screen (AID 2629); conditions: cell-free LANA-H2A/H2B peptide, fluorescence polarization, hits give high values, concentration not given here
Sequence (Q9QR71 whole entry, looked up): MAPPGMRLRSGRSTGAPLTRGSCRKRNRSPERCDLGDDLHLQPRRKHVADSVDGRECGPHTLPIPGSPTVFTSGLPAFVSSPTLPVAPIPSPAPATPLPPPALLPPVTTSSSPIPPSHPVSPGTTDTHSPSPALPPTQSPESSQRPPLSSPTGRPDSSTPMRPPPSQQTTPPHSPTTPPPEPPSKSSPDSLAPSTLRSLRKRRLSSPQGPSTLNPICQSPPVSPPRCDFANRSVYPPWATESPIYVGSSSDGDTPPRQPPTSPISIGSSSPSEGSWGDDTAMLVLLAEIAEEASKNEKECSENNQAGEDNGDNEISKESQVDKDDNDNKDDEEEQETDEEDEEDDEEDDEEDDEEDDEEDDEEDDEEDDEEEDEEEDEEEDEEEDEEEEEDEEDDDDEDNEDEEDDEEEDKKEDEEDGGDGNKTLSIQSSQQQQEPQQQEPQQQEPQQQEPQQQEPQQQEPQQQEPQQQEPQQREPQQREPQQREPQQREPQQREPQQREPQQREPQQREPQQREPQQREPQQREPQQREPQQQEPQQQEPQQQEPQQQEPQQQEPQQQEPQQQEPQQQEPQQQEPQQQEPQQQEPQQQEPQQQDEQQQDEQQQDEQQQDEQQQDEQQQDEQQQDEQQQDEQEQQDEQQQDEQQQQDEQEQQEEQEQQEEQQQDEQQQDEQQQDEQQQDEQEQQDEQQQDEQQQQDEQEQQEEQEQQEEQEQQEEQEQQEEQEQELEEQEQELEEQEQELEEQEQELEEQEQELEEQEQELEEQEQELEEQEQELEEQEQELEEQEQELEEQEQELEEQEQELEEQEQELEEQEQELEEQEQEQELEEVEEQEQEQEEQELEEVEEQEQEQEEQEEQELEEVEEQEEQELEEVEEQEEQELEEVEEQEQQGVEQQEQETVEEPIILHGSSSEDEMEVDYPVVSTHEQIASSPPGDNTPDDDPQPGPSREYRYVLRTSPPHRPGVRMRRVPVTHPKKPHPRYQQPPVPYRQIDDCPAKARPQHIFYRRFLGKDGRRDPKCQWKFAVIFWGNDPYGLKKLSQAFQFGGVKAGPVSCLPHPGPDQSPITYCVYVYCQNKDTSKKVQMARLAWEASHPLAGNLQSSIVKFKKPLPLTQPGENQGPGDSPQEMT

With `Cc1cc(N2C(=O)c3ccc(C(=O)NCc4ccccc4)cc3C2=O)no1` as the compound, how does the inhibition read?
Its inhibition is 0.191%.

How did the inhibition turn out when `CNc1nccc(-c2ccc(Cl)cc2)c1C#N` was run?
The inhibition was -1.28%.

For `CCCn1nc2cc(C(=O)NCc3ccccc3)ccc2c1OCC`, which inhibition is on record?
The inhibition was 3.43%.

`O=C(CSC1=Nc2ccccc2C2=NC(CC(=O)NCc3ccco3)C(=O)N12)NCc1ccco1` (centres undefined) was tested. Which inhibition did it give?
The inhibition was -2.02%.

Which inhibition does the source give for `CCCC(=O)OCC(=O)Nc1cc(Cl)ccc1[N+](=O)[O-]` here?
Its inhibition is 3.99%.

Which inhibition does the source give for `CN1C(=O)c2cccc3c(N)ccc(c23)C1=O` here?
Its inhibition is 25.3% (active).

For `CC1(C)N=C(c2ccccn2)C(C)(C)N1O`, which inhibition is on record?
The inhibition was 3.45%.

Which inhibition does the source give for `CCOC(=O)C(NS(=O)(=O)c1ccc(C)cc1)(C(F)(F)F)P(=O)(OCC(C)C)OCC(C)C` (centres undefined) here?
The inhibition was -0.856%.

With `COc1cc(NC(=O)c2ccccc2)c(OC)cc1NC(=O)Cc1ccccc1` as the compound, how does the inhibition read?
The inhibition was -1.39%.

For `O=S(=O)(NC1CCCCC1N1CCC(O)CC1)c1ccc(Cl)cc1` (centres undefined), which inhibition is on record?
The inhibition was -2.17%.

Which inhibition does the source give for `Cc1onc(-c2ccccc2Cl)c1C(=O)OCC(=O)c1ccccc1` here?
The inhibition was 4.43%.

With `Nc1ccn(CC(=O)N2CCN(c3ccccn3)CC2)c(=O)n1` as the compound, how does the inhibition read?
The inhibition was 0.94%.

With `COc1ccc(NC(=O)CSc2nc(SC)ns2)c(OC)c1` as the compound, how does the inhibition read?
Its inhibition is 0.787%.

`Oc1ccc2ccc3cccc[n+]3c2c1` was tested. Which inhibition did it give?
Its inhibition is 94.4% (active).

`CSc1ccc(Cl)c(C(=O)OCC(=O)N2CCNC2=O)c1` was tested. Which inhibition did it give?
The inhibition was 2.35%.

How did the inhibition turn out when `CCOC(=O)N1CCN(CCC(=O)Nc2cc(OC)ccc2OC)CC1` was run?
Its inhibition is -0.496%.

`c1ccc(CN=C2Nc3ccccc3CS2)nc1` was tested. Which inhibition did it give?
The inhibition was -3.85%.

With `CC1=NN(C(=O)c2ccc(Br)cc2)C(O)(c2ccccc2)C1` (centres undefined) as the compound, how does the inhibition read?
The inhibition was 15.6% (active).

With `CC(C)Cn1c(N)c(C(=O)COC(=O)C2CCCN2C(=O)c2cccs2)c(=O)n(C)c1=O` (centres undefined) as the compound, how does the inhibition read?
The inhibition was 18.2% (active).

Which inhibition does the source give for `CCOC(=O)C1(O)CC(C)=NN1C(=O)c1cccc(Br)c1` (centres undefined) here?
The inhibition was 1.92%.

How did the inhibition turn out when `O=C(NCCCN1CCCCC1)C1CC(=O)N(CCc2ccccc2)C1` (centres undefined) was run?
The inhibition was 15% (active).

With `CN(C)S(=O)(=O)c1ccc(NC(=O)COC(=O)Cn2[nH]c(=O)c3ccccc3c2=O)cc1` as the compound, how does the inhibition read?
Its inhibition is 3.02%.

For `COc1ccccc1Oc1ccc(S(=O)(=O)Nc2cccnc2)cc1`, which inhibition is on record?
Its inhibition is 2.24%.

How did the inhibition turn out when `CCCc1cc(=O)[nH]c(SCC(=O)c2c(N)n(CC(C)C)c(=O)n(C)c2=O)n1` was run?
The inhibition was -3.84%.

Which inhibition does the source give for `COC(=O)[C@H](Cc1ccccc1)NC(=O)[C@@H]1C[C@H]1[C@@H](NC(=O)OCc1ccccc1)c1ccccc1` here?
The inhibition was 14.2% (active).

How did the inhibition turn out when `CCn1c(SCC(=O)NNC(=O)c2ccc(OC)cc2)nnc1C(C)C` was run?
The inhibition was -0.104%.

With `Cc1cc2nc3c(=O)n(Cc4ccccc4)c(=O)[nH]c3nc2cc1N` as the compound, how does the inhibition read?
The inhibition was 27.2% (active).

Which inhibition does the source give for `CCOc1ccc(S(=O)(=O)N(CC(=O)O)c2ccccc2)cc1` here?
The inhibition was 18.5%.

`COc1ccc(C(CCN(Cc2ccc(OC)c(OC)c2)C(=O)CCl)c2ccccc2)cc1` (centres undefined) was tested. Which inhibition did it give?
The inhibition was -1.72%.

Which inhibition does the source give for `COc1ccc(CNC(=O)C2CCC(CNc3c(N4CCOCC4)c(=O)c3=O)CC2)cc1` (centres undefined) here?
Its inhibition is -0.686%.

With `O=S(=O)(Nc1cc(S(=O)(=O)N2CCOCC2)ccc1N1CCCC1)c1cccs1` as the compound, how does the inhibition read?
Its inhibition is -1.3%.

For `CCN(CC)CCN(C(=O)c1cccc([N+](=O)[O-])c1)c1nc2ccc(OC)cc2s1`, which inhibition is on record?
The inhibition was 10.8% (active).

With `COc1ccc(C)cc1S(=O)(=O)N(CC(=O)Nc1cccc([N+](=O)[O-])c1)c1ccc(C)cc1` as the compound, how does the inhibition read?
Its inhibition is -2.08%.

How did the inhibition turn out when `O=C(NCCCN1CCOCC1)c1ccc2c(c1)N(Cc1cccc(F)c1)C(=O)c1ccccc1S2` was run?
Its inhibition is -7.56%.

With `COc1ccc(NC(=O)NNC(=O)COc2cc(C)c(Cl)c(C)c2)c(OC)c1` as the compound, how does the inhibition read?
The inhibition was -5.21%.

With `CCCCN=C1N/C(=C\c2ccco2)C(=O)N1c1ccccc1` as the compound, how does the inhibition read?
Its inhibition is -4.75%.

`CCN1C(=O)C(CC(=O)Nc2cc(C)ccc2C)SC1=Nc1ccc(S(N)(=O)=O)cc1` (centres undefined) was tested. Which inhibition did it give?
The inhibition was -5.5%.

Which inhibition does the source give for `C=CCC[C@@H](Cc1ccc(F)cc1)C(=O)OC[C@@H](C)NC(=O)[C@H](CC=C)CC(=O)N(CCO)Cc1ccccc1` here?
The inhibition was -1.37%.

With `COc1ccc(OC)c(NC(=O)N[C@H](Cc2ccccc2)C(=O)NN)c1` as the compound, how does the inhibition read?
The inhibition was 1.67%.

With `Cc1ccnc(NC(=O)c2ccc(Cl)c([N+](=O)[O-])c2)c1` as the compound, how does the inhibition read?
The inhibition was 21.7% (active).

`Cc1ccc2c(c1)C(c1ccccc1)N(C(=O)c1ccc(F)cc1)CC(=O)N2` (centres undefined) was tested. Which inhibition did it give?
The inhibition was -6.68%.

With `O=C(c1ccc2c(c1)OCO2)N1CCN(C(=O)c2ccco2)CC1` as the compound, how does the inhibition read?
Its inhibition is -0.585%.

`CN(Cc1ccccc1)C(=O)C1CCCN(c2ncnc3c2nc2n3CCCCC2)C1` (centres undefined) was tested. Which inhibition did it give?
The inhibition was -6.07%.

With `N/C(=N\c1nc2ccccc2o1)NC(=O)C(Cc1ccccc1)N1C(=O)c2ccccc2C1=O` (centres undefined) as the compound, how does the inhibition read?
The inhibition was -0.102%.

Which inhibition does the source give for `Cc1ccc(C)c(NC(=O)COC(=O)CSc2ccccc2)c1` here?
The inhibition was -1.08%.

How did the inhibition turn out when `C[C@H](NC(=O)c1ccccc1Cl)C(=O)OCC(=O)N1CCN(c2ccccc2)CC1` was run?
Its inhibition is 41% (active).

For `Cc1nnc(NC2=NCCCCC2)o1`, which inhibition is on record?
The inhibition was 4.02%.

With `COc1ccc(C)cc1Nc1nc(C)nc2c1oc1ccccc12` as the compound, how does the inhibition read?
The inhibition was 3.52%.

For `COc1cc(C(=O)OC(C)C(=O)NCC2CCCCC2)cc(NC(=O)c2ccco2)c1OC` (centres undefined), which inhibition is on record?
Its inhibition is 1.94%.

With `CCCCNC(=O)OCCSCCS(=O)(=O)c1ccc(Cl)cc1` as the compound, how does the inhibition read?
Its inhibition is -3.62%.

Which inhibition does the source give for `Cc1ccc(S(=O)(=O)NC(C(=O)N2CCOCCOCCOCCOCC2)c2ccccc2)cc1` (centres undefined) here?
The inhibition was -3.32%.

How did the inhibition turn out when `CC1(C)CC(=O)C(C2c3ccccc3S(=O)(=O)c3ccccc32)C(=O)C1` was run?
Its inhibition is -4.3%.

For `COC(=O)c1ccccc1OCC(=O)N1CCN(c2ccc(Cl)cc2)CC1`, which inhibition is on record?
The inhibition was 3.13%.

How did the inhibition turn out when `COc1cccc(N(C(=O)c2ccn[nH]2)C2(C(=O)Nc3c(C)cccc3C)CCCCC2)c1` was run?
The inhibition was 83.6% (active).

For `Oc1ccc(-c2[nH]ncc2-c2nc3ccccc3s2)c(O)c1`, which inhibition is on record?
Its inhibition is 3.42%.

With `CCOc1ccc(CCNC(=O)COC(=O)c2c(OC)cccc2OC)cc1OCC` as the compound, how does the inhibition read?
The inhibition was 1.41%.

`COc1ccccc1C(=O)N1CCNC(=O)C1CC(=O)Nc1ccc(Cl)cc1` (centres undefined) was tested. Which inhibition did it give?
Its inhibition is -4.24%.

`O=C(/C=C/Nc1ccc(S(=O)(=O)Nc2cnc3ccccc3n2)cc1)c1cccnc1` was tested. Which inhibition did it give?
The inhibition was 5.47%.

Which inhibition does the source give for `CC(C)C(=O)Nc1ccc2c(c1)oc1ccccc12` here?
The inhibition was 0.3%.
